± gives the standard deviation of the averaged measurements. The full data set covers some 5,400 targets. This sample favours those with the largest changes.
Compound: Nc1nc2c(ncn2[C@@H]2O[C@H](COP(=O)(O)OP(=O)(O)OP(=O)(O)O)[C@@H](O)[C@H]2O)c(=O)[nH]1 [guanosine triphosphate]
Assay: NP40-soluble protein abundance relative to vehicle (solubility fold change) (ratio); higher = more soluble protein in presence of GTP
In short: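 Jurkat crude lysate prepared with a Dounce homogeniser was treated at eight concentrations spanning 0.1 to 10 mM, 10 min at room temperature then 3 min at 37 °C. Solubilisation with 0.8% NP40 and benzonase and ultracentrifugation preceded TMT labelling of the supernatant for LC-MS/MS. Fold change against the detergent-processed vehicle was determined per replicate from vsn-normalised intensities, across three independent experiments.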

Chain of UniProt Q8WYH8 (Q8WYH8 whole entry, one chain of several): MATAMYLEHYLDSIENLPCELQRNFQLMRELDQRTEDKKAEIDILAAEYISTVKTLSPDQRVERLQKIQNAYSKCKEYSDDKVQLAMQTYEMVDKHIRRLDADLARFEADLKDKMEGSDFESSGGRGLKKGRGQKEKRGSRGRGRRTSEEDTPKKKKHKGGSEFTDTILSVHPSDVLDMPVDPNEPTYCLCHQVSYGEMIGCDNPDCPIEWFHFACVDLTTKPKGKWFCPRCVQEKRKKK
Chain of UniProt Q96CW1 (Q96CW1 whole entry, one chain of several): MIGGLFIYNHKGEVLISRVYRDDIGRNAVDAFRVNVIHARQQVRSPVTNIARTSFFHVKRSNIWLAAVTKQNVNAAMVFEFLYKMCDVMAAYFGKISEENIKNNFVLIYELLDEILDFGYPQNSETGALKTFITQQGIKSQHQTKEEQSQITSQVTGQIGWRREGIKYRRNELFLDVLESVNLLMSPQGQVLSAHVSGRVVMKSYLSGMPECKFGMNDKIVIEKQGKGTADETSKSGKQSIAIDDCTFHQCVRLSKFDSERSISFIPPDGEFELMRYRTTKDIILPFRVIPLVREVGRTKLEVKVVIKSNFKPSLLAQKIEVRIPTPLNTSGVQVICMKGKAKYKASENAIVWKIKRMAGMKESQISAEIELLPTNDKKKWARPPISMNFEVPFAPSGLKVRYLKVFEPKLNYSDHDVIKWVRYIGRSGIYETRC
Chain of UniProt Q9Y485 (Q9Y485 whole entry, one chain of several): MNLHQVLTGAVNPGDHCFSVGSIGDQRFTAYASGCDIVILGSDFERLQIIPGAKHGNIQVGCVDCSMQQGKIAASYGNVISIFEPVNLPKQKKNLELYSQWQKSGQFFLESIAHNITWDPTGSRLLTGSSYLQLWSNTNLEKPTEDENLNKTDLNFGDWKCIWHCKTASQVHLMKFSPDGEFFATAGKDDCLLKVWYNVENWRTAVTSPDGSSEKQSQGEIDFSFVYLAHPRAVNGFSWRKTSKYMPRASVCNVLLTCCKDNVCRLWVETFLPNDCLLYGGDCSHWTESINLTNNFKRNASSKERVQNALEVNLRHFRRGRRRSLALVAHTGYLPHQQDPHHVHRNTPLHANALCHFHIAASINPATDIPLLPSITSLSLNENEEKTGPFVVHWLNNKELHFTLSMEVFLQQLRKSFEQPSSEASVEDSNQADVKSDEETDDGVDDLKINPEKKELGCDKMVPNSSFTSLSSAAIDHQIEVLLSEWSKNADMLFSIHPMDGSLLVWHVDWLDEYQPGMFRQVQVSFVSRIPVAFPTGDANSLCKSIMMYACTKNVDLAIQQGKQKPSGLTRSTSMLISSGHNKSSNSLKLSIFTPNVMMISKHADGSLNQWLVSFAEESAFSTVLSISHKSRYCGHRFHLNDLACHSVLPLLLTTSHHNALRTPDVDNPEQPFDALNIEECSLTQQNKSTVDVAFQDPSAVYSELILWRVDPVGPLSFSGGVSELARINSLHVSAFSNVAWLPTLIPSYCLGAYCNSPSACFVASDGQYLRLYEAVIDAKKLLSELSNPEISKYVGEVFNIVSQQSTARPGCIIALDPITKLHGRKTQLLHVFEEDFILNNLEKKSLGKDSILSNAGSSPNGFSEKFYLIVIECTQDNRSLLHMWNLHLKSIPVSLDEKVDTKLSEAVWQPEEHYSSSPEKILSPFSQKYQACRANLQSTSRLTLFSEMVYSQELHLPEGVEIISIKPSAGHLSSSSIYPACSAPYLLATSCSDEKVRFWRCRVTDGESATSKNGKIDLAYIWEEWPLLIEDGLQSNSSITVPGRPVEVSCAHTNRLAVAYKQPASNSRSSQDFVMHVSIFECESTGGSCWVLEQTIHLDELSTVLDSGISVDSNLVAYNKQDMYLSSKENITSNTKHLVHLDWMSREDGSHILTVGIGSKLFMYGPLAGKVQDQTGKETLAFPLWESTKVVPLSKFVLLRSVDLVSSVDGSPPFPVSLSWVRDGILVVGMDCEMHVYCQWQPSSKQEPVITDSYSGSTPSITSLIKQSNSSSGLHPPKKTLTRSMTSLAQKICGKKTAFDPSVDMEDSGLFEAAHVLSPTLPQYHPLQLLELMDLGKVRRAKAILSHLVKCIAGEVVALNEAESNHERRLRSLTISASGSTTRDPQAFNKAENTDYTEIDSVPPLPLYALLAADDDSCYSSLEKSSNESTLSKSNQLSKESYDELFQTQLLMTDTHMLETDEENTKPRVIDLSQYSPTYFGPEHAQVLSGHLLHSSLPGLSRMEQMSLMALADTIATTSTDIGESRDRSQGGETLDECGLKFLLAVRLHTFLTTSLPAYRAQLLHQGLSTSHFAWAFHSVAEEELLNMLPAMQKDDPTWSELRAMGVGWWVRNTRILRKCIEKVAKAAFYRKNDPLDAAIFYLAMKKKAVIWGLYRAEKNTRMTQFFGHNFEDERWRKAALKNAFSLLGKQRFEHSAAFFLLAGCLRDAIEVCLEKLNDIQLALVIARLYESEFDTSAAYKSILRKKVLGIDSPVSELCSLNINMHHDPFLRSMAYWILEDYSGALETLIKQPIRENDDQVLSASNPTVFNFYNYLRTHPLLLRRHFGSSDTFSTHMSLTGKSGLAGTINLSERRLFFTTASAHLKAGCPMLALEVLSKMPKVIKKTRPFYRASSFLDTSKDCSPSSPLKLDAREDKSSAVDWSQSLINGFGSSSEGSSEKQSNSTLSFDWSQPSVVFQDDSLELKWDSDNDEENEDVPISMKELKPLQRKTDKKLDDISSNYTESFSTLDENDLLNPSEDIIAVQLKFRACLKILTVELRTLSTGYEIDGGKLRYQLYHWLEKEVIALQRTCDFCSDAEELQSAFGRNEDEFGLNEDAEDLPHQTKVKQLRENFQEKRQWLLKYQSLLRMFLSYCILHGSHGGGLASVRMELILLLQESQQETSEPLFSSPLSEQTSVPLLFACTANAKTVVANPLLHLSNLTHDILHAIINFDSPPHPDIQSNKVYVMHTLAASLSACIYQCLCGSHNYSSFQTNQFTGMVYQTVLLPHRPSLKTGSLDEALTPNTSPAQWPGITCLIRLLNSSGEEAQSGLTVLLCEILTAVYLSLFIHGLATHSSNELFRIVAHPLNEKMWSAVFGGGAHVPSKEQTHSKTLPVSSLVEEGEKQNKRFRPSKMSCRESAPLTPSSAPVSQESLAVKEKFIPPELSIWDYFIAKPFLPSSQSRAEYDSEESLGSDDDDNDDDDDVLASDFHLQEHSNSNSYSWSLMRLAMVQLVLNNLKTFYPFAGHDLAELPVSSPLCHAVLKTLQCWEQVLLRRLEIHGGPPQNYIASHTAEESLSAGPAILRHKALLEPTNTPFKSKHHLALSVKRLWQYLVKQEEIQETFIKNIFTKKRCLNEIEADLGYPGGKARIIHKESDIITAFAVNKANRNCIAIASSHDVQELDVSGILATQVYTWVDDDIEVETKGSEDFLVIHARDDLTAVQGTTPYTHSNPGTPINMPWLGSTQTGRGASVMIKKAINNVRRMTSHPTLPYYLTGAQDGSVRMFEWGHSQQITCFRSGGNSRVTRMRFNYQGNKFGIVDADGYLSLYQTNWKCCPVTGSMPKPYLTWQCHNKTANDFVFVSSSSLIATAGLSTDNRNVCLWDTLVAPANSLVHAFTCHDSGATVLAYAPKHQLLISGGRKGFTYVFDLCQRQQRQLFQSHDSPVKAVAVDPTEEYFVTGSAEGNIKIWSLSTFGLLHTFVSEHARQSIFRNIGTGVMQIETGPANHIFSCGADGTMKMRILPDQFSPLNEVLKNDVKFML
Chain of UniProt P05161 (P05161 whole entry, one chain of several): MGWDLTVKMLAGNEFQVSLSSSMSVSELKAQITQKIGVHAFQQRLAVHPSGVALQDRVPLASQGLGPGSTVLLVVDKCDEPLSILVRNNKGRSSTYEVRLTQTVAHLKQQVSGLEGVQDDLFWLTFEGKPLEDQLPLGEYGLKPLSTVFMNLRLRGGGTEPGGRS
Chain of UniProt A2RUS2 (A2RUS2 whole entry, one chain of several): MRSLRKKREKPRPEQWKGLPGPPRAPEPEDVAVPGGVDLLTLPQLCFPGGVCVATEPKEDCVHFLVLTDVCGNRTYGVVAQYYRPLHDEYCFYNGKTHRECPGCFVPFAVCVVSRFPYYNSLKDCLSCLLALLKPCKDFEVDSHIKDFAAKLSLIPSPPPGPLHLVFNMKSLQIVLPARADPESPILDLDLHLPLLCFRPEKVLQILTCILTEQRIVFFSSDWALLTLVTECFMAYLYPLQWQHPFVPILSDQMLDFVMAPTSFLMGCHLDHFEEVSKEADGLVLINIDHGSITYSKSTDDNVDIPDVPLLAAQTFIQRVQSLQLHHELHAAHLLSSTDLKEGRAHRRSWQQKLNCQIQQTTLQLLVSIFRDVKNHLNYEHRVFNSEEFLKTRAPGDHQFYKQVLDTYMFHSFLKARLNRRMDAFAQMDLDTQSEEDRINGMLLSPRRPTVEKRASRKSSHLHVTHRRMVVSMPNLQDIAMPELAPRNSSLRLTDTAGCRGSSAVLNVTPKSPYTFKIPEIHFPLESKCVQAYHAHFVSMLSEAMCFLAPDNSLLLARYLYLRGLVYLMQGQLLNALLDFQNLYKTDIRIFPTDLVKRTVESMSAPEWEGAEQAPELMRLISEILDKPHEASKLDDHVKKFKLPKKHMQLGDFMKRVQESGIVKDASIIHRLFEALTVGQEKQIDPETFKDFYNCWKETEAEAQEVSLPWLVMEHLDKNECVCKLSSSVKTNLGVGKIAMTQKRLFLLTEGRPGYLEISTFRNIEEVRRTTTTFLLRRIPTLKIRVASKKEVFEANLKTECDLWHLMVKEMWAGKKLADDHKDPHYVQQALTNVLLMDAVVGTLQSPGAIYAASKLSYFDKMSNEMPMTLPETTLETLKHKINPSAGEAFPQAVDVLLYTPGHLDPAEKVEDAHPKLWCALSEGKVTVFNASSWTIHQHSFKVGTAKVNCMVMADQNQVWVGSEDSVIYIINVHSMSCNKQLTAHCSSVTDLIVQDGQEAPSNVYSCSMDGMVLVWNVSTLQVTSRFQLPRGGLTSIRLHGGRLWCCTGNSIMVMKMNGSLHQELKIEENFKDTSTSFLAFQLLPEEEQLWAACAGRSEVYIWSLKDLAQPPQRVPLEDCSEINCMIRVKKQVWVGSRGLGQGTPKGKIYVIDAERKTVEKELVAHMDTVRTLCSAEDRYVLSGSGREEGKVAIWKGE

Target	NP40-soluble protein abundance (concentration: 0.1mM)	NP40-soluble protein abundance (concentration: 0.5mM)	NP40-soluble protein abundance (concentration: 1mM)	NP40-soluble protein abundance (concentration: 2mM)	NP40-soluble protein abundance (concentration: 4mM)	NP40-soluble protein abundance (concentration: 6mM)	NP40-soluble protein abundance (concentration: 8mM)	NP40-soluble protein abundance (concentration: 10mM)
A0A087WY71|Q96CW1|Q96CW1-2 (UniProt Q96CW1)	1.09 ± 0.11	1.12 ± 0.17	0.947 ± 0.078	1.04 ± 0.16	1.04 ± 0.14	1.03 ± 0.13	0.941 ± 0.023	0.95 ± 0.09
F8W8G5|P10242|P10242-10|P10242-11|P10242-2|P10242-4|P10242-7|P10242-8|P10242-9 (UniProt P10242)	1.02 ± 0.063	1.04 ± 0.077	1.08 ± 0.073	1.08 ± 0.086	1.12 ± 0.037	1.12 ± 0.1	1.15 ± 0.044	1.13 ± 0.051
A8MQ02|J3KN01|P55196|P55196-3|P55196-5 (UniProt P55196)	1.15 ± 0.16	0.987 ± 0.079	1 ± 0.038	1.05 ± 0.14	1.18 ± 0.34	1.18 ± 0.21	1.16 ± 0.14	1.13 ± 0.078
E9PF32|H0YAY3|A2RUS2|A2RUS2-2 (UniProt A2RUS2)	1.1 ± 0.17	1.13 ± 0.069	1.05 ± 0.038	1.1 ± 0.19	1.1 ± 0.12	1.1 ± 0.011	1 ± 0.14	1.01 ± 0.11
E9PP50|P23528 (UniProt P23528)	0.893 ± 0.054	0.906 ± 0.066	0.894 ± 0.066	0.823 ± 0.076	0.819 ± 0.068	0.839 ± 0.078	0.84 ± 0.066	0.821 ± 0.081
B0YIW6|P48444 (UniProt P48444)	1.06 ± 0.053	1.08 ± 0.078	1.02 ± 0.066	1.01 ± 0.11	1.02 ± 0.1	1.01 ± 0.083	0.975 ± 0.059	0.933 ± 0.067
F2Z3N7|C9JZ87|Q9NUM4 (UniProt Q9NUM4)	0.98 ± 0.036	0.932 ± 0.076	1.15 ± 0.077	1.06 ± 0.048	0.84 ± 0.18	0.949 ± 0.045	0.989 ± 0.051	0.969 ± 0.078
G5E9Z2|Q96KA5|Q96KA5-2 (UniProt Q96KA5)	1.09 ± 0.049	1.07 ± 0.017	1.02 ± 0.042	0.983 ± 0.034	0.989 ± 0.016	0.971 ± 0.039	0.974 ± 0.035	0.96 ± 0.04
F5H269|Q9Y485 (UniProt Q9Y485)	0.991 ± 0.013	1.11 ± 0.081	1.05 ± 0.096	1.01 ± 0.087	1.04 ± 0.09	1.06 ± 0.088	1.12 ± 0.15	1.11 ± 0.11
A0A096LNZ9|A0A096LPJ4|P05161 (UniProt P05161)	0.9514 ± 0.0057	0.961 ± 0.023	0.899 ± 0.019	0.888 ± 0.02	0.869 ± 0.026	0.885 ± 0.035	0.83 ± 0.034	0.836 ± 0.034
G3XAN4|Q15629|Q15629-2 (UniProt Q15629)	0.776 ± 0.028	0.785 ± 0.098	0.911 ± 0.14	0.819 ± 0.16	0.8 ± 0.15	0.783 ± 0.23	0.898 ± 0.19	0.905 ± 0.16
E9PEN0|Q8WYH8|Q8WYH8-2 (UniProt Q8WYH8)	1.1 ± 0.098	1.07 ± 0.16	1.26 ± 0.41	1.19 ± 0.26	1.33 ± 0.3	1.5 ± 0.35	1.48 ± 0.39	2 ± 0.59
E9PK67|E9PNI7|Q53GL7 (UniProt Q53GL7)	1.05 ± 0.097	1.06 ± 0.12	0.954 ± 0.041	1.01 ± 0.15	0.982 ± 0.12	0.935 ± 0.11	0.949 ± 0.019	0.949 ± 0.08

Source: the supplement of paper PMC6411743
